PubChem BioAssay AID1159580 (chemical genetic matrix, 2015)
The campaign covered roughly 5,500 compounds. About 2,000 (36%) were called active. Not shown: some 18% with an inconclusive outcome. Rule as the data show it: active = normalized growth mostly below about 0.91 (no sharp cut-off); inconclusive = no clear call, values can overlap the other calls; inactive = mostly above about 0.92. This is one part of the list.

Assay: chemical genetic growth profiling, strain panel (AID 1159580);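 also: tested at 20 µM; growth read once vehicle control cultures reached saturation at 30 °C; 1 = growth at the plate median or of vehicle wells; lower values mean less growth of the strain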
Conditions: growth OD

Measured: normalized growth

O=C1CC(c2ccc(O)cc2)Oc2ccccc21 (stereo unspecified)
inactive: S. cerevisiae deletion strains, locus YBR021W, strain FUR4, active compounds read low 0.896 | S. cerevisiae deletion strains, locus YBR229C, strain ROT2, active compounds read low 0.918 | S. cerevisiae deletion strains, locus YDL185W, strain tfp1, active compounds read low 0.907 | S. cerevisiae deletion strains, locus YDR150W, strain NUM1, active compounds read low 0.919 | S. cerevisiae deletion strains, locus YGL078C, strain dbp3, active compounds read low 0.944 | S. cerevisiae deletion strains, locus YHR200W, strain rpn10, active compounds read low 0.924 | S. cerevisiae deletion strains, locus YIL073C, strain SPO22, active compounds read low 0.786 | S. cerevisiae deletion strains, locus YIL125W, strain kgd1, active compounds read low 0.94 | S. cerevisiae deletion strains, locus YKL009W, strain mrt4, active compounds read low 0.976 | S. cerevisiae deletion strains, locus YLR102C, strain apc9, active compounds read low 0.928 | S. cerevisiae deletion strains, locus YLR371W, strain rom2, active compounds read low 0.927 | S. cerevisiae deletion strains, locus YNL128W, strain TEP1, active compounds read low 0.923 | S. cerevisiae deletion strains, locus YNR052C, strain pop2, active compounds read low 0.92 | S. cerevisiae deletion strains, locus YOL012C, strain htz1 0.38 | S. cerevisiae deletion strains, locus YOR061W, strain CKA2, active compounds read low 0.931 | S. cerevisiae deletion strains, locus YOR069W, strain VPS5, active compounds read low 0.946 | S. cerevisiae deletion strains, locus YPL241C, strain CIN2, active compounds read low 0.935 | S. cerevisiae deletion strains, locus YPR141C, strain kar3, active compounds read low 0.923 | S. cerevisiae deletion strains, locus YPR167C, strain met16, active compounds read low 0.93
active: S. cerevisiae deletion strains, locus YAL013W, strain DEP1, active compounds read low 0.894 | S. cerevisiae deletion strains, locus YCL029C, strain bik1, active compounds read low 0.858 | S. cerevisiae deletion strains, locus YDL035C, strain GPR1, active compounds read low 0.844 | S. cerevisiae deletion strains, locus YDL074C, strain BRE1, active compounds read low 0.632 | S. cerevisiae deletion strains, locus YDL101C, strain DUN1, active compounds read low 0.862 | S. cerevisiae deletion strains, locus YDL134C, strain PPH21, active compounds read low 0.798 | S. cerevisiae deletion strains, locus YDL192W, strain arf1, active compounds read low 0.818 | S. cerevisiae deletion strains, locus YDR101C, strain arx1, active compounds read low 0.865 | S. cerevisiae deletion strains, locus YDR162C, strain NBP2, active compounds read low 0.489 | S. cerevisiae deletion strains, locus YDR318W, strain mcm21, active compounds read low 0.746 | S. cerevisiae deletion strains, locus YDR388W, active compounds read low 0.897 | S. cerevisiae deletion strains, locus YDR502C, strain sam2, active compounds read low 0.815 | S. cerevisiae deletion strains, locus YEL061C, strain CIN8, active compounds read low 0.879 | S. cerevisiae deletion strains, locus YER110C, active compounds read low 0.855 | S. cerevisiae deletion strains, locus YER155C, strain BEM2, active compounds read low 0.769 | S. cerevisiae deletion strains, locus YER167W, strain BCK2, active compounds read low 0.687 | S. cerevisiae deletion strains, locus YGL086W, strain mad1, active compounds read low 0.848 | S. cerevisiae deletion strains, locus YGL248W, strain PDE1, active compounds read low 0.795 | S. cerevisiae deletion strains, locus YGR078C, strain PAC10, active compounds read low 0.694 | S. cerevisiae deletion strains, locus YGR135W, strain pre9, active compounds read low 0.787 | S. cerevisiae deletion strains, locus YGR229C, strain SMI1, active compounds read low 0.538 | S. cerevisiae deletion strains, locus YGR252W, strain gcn5, active compounds read low 0.718 | S. cerevisiae deletion strains, locus YHR030C, strain SLT2, active compounds read low 0.704 | S. cerevisiae deletion strains, locus YHR079C, strain IRE1 (second series), active compounds read low 0.8 | S. cerevisiae deletion strains, locus YHR094C, strain hxt1, active compounds read low 0.917 | S. cerevisiae deletion strains, locus YHR129C, strain ARP1, active compounds read low 0.795 | S. cerevisiae deletion strains, locus YIL066C, strain RNR3, active compounds read low 0.851 | S. cerevisiae deletion strains, locus YIR030C, strain dcg1, active compounds read low 0.86 | S. cerevisiae deletion strains, locus YJL095W, strain BCK1, active compounds read low 0.386 | S. cerevisiae deletion strains, locus YJL134W, strain LCB3, active compounds read low 0.919 | S. cerevisiae deletion strains, locus YJL168C, strain set2, active compounds read low 0.926 | S. cerevisiae deletion strains, locus YJL187C, strain SWE1 (second series), active compounds read low 0.817 | S. cerevisiae deletion strains, locus YJR043C, strain POL32, active compounds read low 0.76 | S. cerevisiae deletion strains, locus YJR075W, strain HOC1, active compounds read low 0.755 | S. cerevisiae deletion strains, locus YKL068W, active compounds read low 0.924 | S. cerevisiae deletion strains, locus YKL085W, strain MDH1 (second series), active compounds read low 0.923 | S. cerevisiae deletion strains, locus YKL085W, strain MDH1, active compounds read low 0.923 | S. cerevisiae deletion strains, locus YKL190W, strain CNB1, active compounds read low 0.874 | S. cerevisiae deletion strains, locus YKR001C, strain vps1, active compounds read low 0.598 | S. cerevisiae deletion strains, locus YLR039C, strain RIC1, active compounds read low 0.479 | S. cerevisiae deletion strains, locus YLR058C, strain SHM2, active compounds read low 0.829 | S. cerevisiae deletion strains, locus YLR262C, strain YPT6, active compounds read low 0.498 | S. cerevisiae deletion strains, locus YLR268W, strain sec22, active compounds read low 0.784 | S. cerevisiae deletion strains, locus YLR330W, strain CHS5, active compounds read low 0.82 | S. cerevisiae deletion strains, locus YLR342W, strain FKS1 (second series), active compounds read low 0.563 | S. cerevisiae deletion strains, locus YLR418C, strain cdc73, active compounds read low 0.471 | S. cerevisiae deletion strains, locus YML016C, strain PPZ1, active compounds read low 0.905 | S. cerevisiae deletion strains, locus YML032C, strain rad52, active compounds read low 0.696 | S. cerevisiae deletion strains, locus YML124C, strain tub3, active compounds read low 0.918 | S. cerevisiae deletion strains, locus YMR078C, strain ctf18, active compounds read low 0.808 | S. cerevisiae deletion strains, locus YMR223W, strain ubp8, active compounds read low 0.807 | S. cerevisiae deletion strains, locus YMR263W, strain SAP30, active compounds read low 0.823 | S. cerevisiae deletion strains, locus YMR307W, strain GAS1, active compounds read low 0.56 | S. cerevisiae deletion strains, locus YNL067W, strain RPL9B, active compounds read low 0.81 | S. cerevisiae deletion strains, locus YNL153C, strain GIM3, active compounds read low 0.837 | S. cerevisiae deletion strains, locus YNL233W, strain BNI4, active compounds read low 0.73 | S. cerevisiae deletion strains, locus YNL250W, strain rad50, active compounds read low 0.876 | S. cerevisiae deletion strains, locus YNL271C, strain bni1, active compounds read low 0.915 | S. cerevisiae deletion strains, locus YNL298W, strain CLA4, active compounds read low 0.903 | S. cerevisiae deletion strains, locus YNL307C, strain MCK1, active compounds read low 0.176 | S. cerevisiae deletion strains, locus YNL322C, strain KRE1, active compounds read low 0.9 | S. cerevisiae deletion strains, locus YOL006C, strain TOP1, active compounds read low 0.462 | S. cerevisiae deletion strains, locus YOL147C, strain pex11, active compounds read low 0.662 | S. cerevisiae deletion strains, locus YOR136W, strain idh2, active compounds read low 0.92 | S. cerevisiae deletion strains, locus YOR144C, strain elg1, active compounds read low 0.911 | S. cerevisiae deletion strains, locus YOR184W, strain ser1, active compounds read low 0.465 | S. cerevisiae deletion strains, locus YOR316C, strain cot1, active compounds read low 0.916 | S. cerevisiae deletion strains, locus YPL055C, strain LGE1, active compounds read low 0.712 | S. cerevisiae deletion strains, locus YPR119W, strain clb2, active compounds read low 0.89 | S. cerevisiae deletion strains, locus YPR163C, strain tif3, active compounds read low 0.451 | S. cerevisiae deletion strains, strain wtn01, active compounds read low 0.807 | S. cerevisiae strains, strain wild type, active compounds read low 0.838
